Key:
Assay type in all cases: functional
[1] = biological target: Solute carrier family 2, facilitated glucose transporter member 1 (Homo sapiens) (UniProt P11166); assay: ST_JUDE_LEISH: Cytotoxicity at 2uM final concentration against transgenic Leishmania Mexicana promastigotes LmGLUT1 that are glucose transport deficient and complemented with the human glucose transporter GLUT1. Activity is measured by DNA content using SYBR green in vitro
[2] = biological target: Hexose transporter 1 (Plasmodium falciparum) (UniProt O97467); assay: ST_JUDE_LEISH: Cytotoxicity at 2uM final concentration against transgenic Leishmania Mexicana promastigotes LmPfHT that are glucose transport deficient and complemented with the Plasmodium falciparum hexose transporter. Activity is measured by DNA content using SYBR green in vitro
[3] = biological target: Glucose transporter (Leishmania mexicana) (UniProt O61059); assay: ST_JUDE_LEISH: Cytotoxicity at 2uM final concentration against transgenic Leishmania Mexicana promastigotes LmGT2 that are glucose transport deficient and complemented with the L. Mexicana glucose transporter 2. Activity is measured by DNA content using SYBR green in vitro

Solute carrier family 2, facilitated glucose transporter member 1 (Homo sapiens), sequence (P11166 whole entry): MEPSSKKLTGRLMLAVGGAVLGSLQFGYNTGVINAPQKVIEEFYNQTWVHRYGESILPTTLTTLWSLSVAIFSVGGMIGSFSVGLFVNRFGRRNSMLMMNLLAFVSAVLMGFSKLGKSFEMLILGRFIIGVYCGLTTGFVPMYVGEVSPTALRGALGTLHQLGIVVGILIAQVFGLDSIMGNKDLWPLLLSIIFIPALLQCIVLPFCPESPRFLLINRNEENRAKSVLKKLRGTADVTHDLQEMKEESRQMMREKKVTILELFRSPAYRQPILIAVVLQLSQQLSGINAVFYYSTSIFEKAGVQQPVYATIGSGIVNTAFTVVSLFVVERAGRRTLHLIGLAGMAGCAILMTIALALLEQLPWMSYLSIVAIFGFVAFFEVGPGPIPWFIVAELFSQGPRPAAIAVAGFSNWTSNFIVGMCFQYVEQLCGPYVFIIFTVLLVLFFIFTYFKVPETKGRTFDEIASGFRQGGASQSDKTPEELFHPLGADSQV

| SMILES | inhibition [1] [%] | inhibition [2] [%] | inhibition [3] [%] |
| --- | --- | --- | --- |
| O=C(NC1CC1)c1cnc(N2CCN(Cc3ccc(Cl)cc3)CC2)c(Cl)c1 | 5.43 | 1.16 | -5.97 |
| Oc1ccc2[nH]c(-c3cccc(F)c3)nc2c1CN1CCCC1 | 4.75 | 3.49 | 1.21 |
| CCN(CC)CCN(Cc1ccc(-c2ccc(C(F)(F)F)cc2)cc1)C(=O)Cn1c(CCc2cccc(F)c2F)nc(=O)c2ccc(F)cc21 | 2.25 | 1.35 | 2.49 |
| O=C(Nc1cccc(CN2CCCN(Cc3ncc[nH]3)CC2)c1)c1ccc(Cl)c(Cl)c1 | 2.9 | 3.94 | 5.79 |
| Oc1cc2c(cc1CN1CCN(Cc3ccccc3F)CC1)CCC2 | 1.19 | -1.37 | 2.62 |
| CN(C)c1ccc(/C=C2\S/C(=N\c3ccccc3)N(c3ccccc3)C2=O)cc1[N+](=O)[O-] | 2.12 | 1.07 | -0.79 |
| CC(C)n1c(C(C)(C)C)cc2c3c(N)nc(N)nc3ccc21 | 52.7 | 62.4 | 44.4 |
| CCCc1ccc(NC(=O)c2cccc(CN3CCCN(Cc4cccc(O)c4)CC3)c2)cc1 | -0.09 | 2.34 | 0.71 |
| CCc1c[nH]c2c(N3CCCS3(=O)=O)cc(C(=O)N[C@@H](Cc3ccccc3)[C@H](O)CNC3CCCCC3)cc12 | -0.09 | 2.13 | 3.39 |
| OC1(c2ccccc2)CCN(Cc2cccc(-c3c[nH]c4nc(NC5CCCC5)ncc34)c2)C1 (configuration not stated) | 3.82 | 3.3 | 4.81 |
| CC1CN(c2ccc(NC(=O)c3ccc(F)cc3)cc2)CCN1Cc1cccc(F)c1 (configuration not stated) | 3.88 | 2.84 | 4.01 |
| Fc1cc(Cl)ccc1Nc1ccnc2cc(-c3ccc(CN4CCSCC4)o3)ccc12 | 1.72 | 3.56 | 8.14 |
| N#Cc1ccc2c(c1)CN(CCC1CCC(NC(=O)c3cc4ccccc4cc3N)CC1)CC2 (configuration not stated) | 5.84 | 5.45 | 3.13 |
| O=C(/C=C/c1ccc(C(F)(F)F)cc1)NCCCCCN1CCCN(C(=O)Nc2ccc(Cl)c(Cl)c2)CC1 | -0.66 | -0.09 | -0.19 |
| CN(C)C(=O)c1ccc(CN(Cc2ccc(OC(C)(C)C)cc2)Cc2ccc3c(c2)OCCO3)cc1 | 0.59 | 2.04 | 0.26 |
| CCc1ccc2c(c1O)CCN(C)C2Cc1ccccc1Cl (configuration not stated) | 8.14 | 5.29 | 11.8 |
| COc1ccc(Cc2nc3c(n2C(C)=O)SC(c2ccc(Cl)c(Cl)c2)=NN3C(C)=O)cc1 | 0.08 | 5.48 | 5.39 |
| CCOc1c(CNCCCNc2cc(O)c3ccccc3n2)cc(I)cc1OC | -0.3 | -1.22 | 1.41 |
| Cc1nc(-c2ccc(C#N)cc2)sc1C(=O)NCCCCN1CCC(c2ccc3c(c2OCCO)CCCC3)CC1 | 6.87 | 6.02 | 3.7 |
| COc1ccc(NC(=O)[C@H](Cc2ccccc2)Nc2cc(C)nc(NCCc3cccnc3)n2)cc1 | -0.56 | 1.12 | 1.34 |
| NS(=O)(=O)c1cncc(-c2ccc3nccc(-c4cn[nH]c4)c3n2)c1 | 6.71 | 7.77 | 6.63 |
| COc1ccc(NC(=O)c2ccc(-c3nc(-c4cccc(C(F)(F)F)c4)cs3)cc2)cc1N1CCN(C)CC1 | 0.87 | 1.59 | 2.01 |
| N#C/N=C(\NCCCCCCCCN/C(=N\C#N)NCCSCc1csc(N=C(N)N)n1)NCCCSc1csc(N=C(N)N)n1 | -0.03 | 0.11 | 0.43 |
| COc1cc(CCNCC(O)c2ccc([N+](=O)[O-])c(OCc3ccccc3)c2)cc(OC)c1OC (configuration not stated) | -0.46 | 1.28 | 0.48 |
| Cc1cccc2nc(-c3ccc(-c4ccc(NC(=O)Nc5ccc(Cl)cc5)cc4)cc3)[nH]c12 | -1.7 | 1.17 | -1.04 |

| SMILES | inhibition [1] [%] | inhibition [2] [%] | inhibition [3] [%] |
| --- | --- | --- | --- |
| OC1CCCN(Cc2ccc(-c3ccc(-c4nc5ccccc5[nH]4)cc3)cc2)C1 (configuration not stated) | 8.52 | 7.95 | 5.37 |
| COc1cc(NC(=O)c2ccc3c(=O)n(Cc4ccccc4)c(=S)[nH]c3c2)cc(OC)c1OC | 5.79 | 7.58 | 7.73 |
| CC1SC(=S)NC1C(=O)O (configuration not stated) | -1.93 | 0.57 | 0.24 |
| O=S(=O)(NC1=NCCC1)c1cccc(Nc2nc(C(F)(F)F)nc3ccccc23)c1 | -1.06 | -1.27 | -3.08 |
| c1ccc(CN2CCC(NCc3ccccc3-c3ccc(CNC4CCCC4)cc3)CC2)cc1 | 4.61 | 3.06 | 6.38 |
| Cc1[nH]c2c(C)cccc2c1C1CCN(CCC2CCN(C(=O)/C=C/c3ccc(Cl)c(Cl)c3)CC2)CC1 | 3.84 | 3.13 | 2.49 |
| Oc1ccc(-c2ccccc2)cc1CN1CCCCCC1 | 1.18 | 2.49 | 1 |
| Cc1cccc2nc(-c3cccc(-c4cccc(NC(=O)c5cn(C)c(=O)n5C)c4)c3)[nH]c12 | 1.98 | 1.44 | -0.64 |
| COc1ccc(-c2cc3ncnc(N4CCN(CCN5CCCC5)CC4)c3s2)cc1 | 2.34 | 0.99 | 0.9 |
| O=C(/C=C/c1ccc(Cl)c(Cl)c1)NCCCCCN1CCC(NC(=O)Nc2cccc(F)c2)CC1 | 2.32 | 1.97 | 2.29 |
| COc1ccc(-c2cnc3ccc(NCc4ccc(S(N)(=O)=O)cc4)nn23)cc1 | 3.11 | 3.14 | 12.6 |
| Cc1ccc(O)cc1Nc1ccnc2ccc(-c3csc(CNCCN4CCOCC4)n3)cc12 | 3.28 | 2.25 | 1.59 |
| CCCCCCCNc1cc(C)nc2ccc(OC)cc12 | 16.5 | 9.23 | 12.4 |
| O=C(NCCCCCN1CCC(c2c[nH]c3ccccc23)CC1)Nc1ccc(I)c(Cl)c1 | 7.04 | 4.76 | 5.92 |
| Cc1nn(CC(C)C)c2sc(C(=O)N3CCN(S(=O)(=O)c4ccc(C#N)cc4)CC3)cc12 | 10.3 | 8.28 | 5.07 |
| C=CCNC(=O)CCCNC(=N)N | 1.5 | 1.22 | -0.35 |
| O=C(/C=C/c1ccc(Cl)c(Cl)c1)NCCCCCN1CCC(NC(=O)Nc2ccc([N+](=O)[O-])cc2)CC1 | -0.34 | 1.11 | -0.43 |
| Cc1ccc2[nH]c(C3CCCNC3)c(-c3ccncc3)c2c1 (configuration not stated) | 9.43 | 9.43 | 8.51 |
| Cc1cccc(-c2nc3cc(NC(=O)c4ccc([N+](=O)[O-])o4)ccc3o2)c1 | 6.53 | 7.69 | 2.04 |
| Cc1cc(O)c(-c2ccc(Sc3ccc(Cl)cc3)cc2)c(C)n1 | -0.64 | 3.32 | -4.88 |
| Nc1ncc(-c2ccsc2)c2ccc(-c3cc(NCc4ccccc4)ncn3)cc12 | 10.1 | 8.31 | 7.39 |
| CCNc1cc(C(=O)NC(Cc2ccccc2)C(O)CNC(C)(C)CCCC(C)C)c(F)c(N2CCCS2(=O)=O)c1 (configuration not stated) | -2.99 | -1.24 | 1.59 |
| O=C(Nc1ccc(Cl)c(Cl)c1)N(Cc1ccccc1Br)C1CCNCC1 | 0.5 | 3.45 | 0.68 |
| Cc1ccc(-n2c(Cc3cccc4ccccc34)nnc2SCCC#N)c(C)c1 | 5.99 | 5.29 | 8.9 |

Source: ChEMBL document CHEMBL3433997, “St. Jude Leishmania screening dataset” (2016)
